Test systems include SK-MEL-2 melanoma; EKVX NSCLC; SN12C renal; UO-31 renal; ACHN renal; CAKI-1 renal; A498 renal; CCRF-CEM leukemia; MOLT-4 leukemia; SR leukemia; RPMI-8226 leukemia; OVCAR-8 ovarian; OVCAR-5 ovarian; OVCAR-4 ovarian; SK-OV-3 ovarian; IGROV1 ovarian; OVCAR-3 ovarian; HS 578T breast; NCI/ADR-RES ovarian; TK-10 renal.
Holding throughout (experiment): NCI-60 one-dose screen, 48 h (100 = growth as untreated, 0 = no growth, -100 = all killed)
Common to all, as to settings: 10 µM

The panel holds about 83,000 compounds, 20% with a hit somewhere; the sample as a whole holds those more often.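 Cell lines were cultured in 96-well plates, exposed to a single compound concentration, and assessed for percent growth 48 hours later.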 Unmarked numbers belong to inactive results. The source made the active and inactive calls. How the source made its calls: active means growth percent below 10; inactive means the rest.

With `Clc1ccc(/C=C2\CCCC3C2=Nc2ccccc2NC3c2ccc(Cl)cc2)cc1` (stereo not given), the growth with SK-MEL-2 melanoma is 92.1%; with EKVX NSCLC it was 89.3%; with SN12C renal, 85.3%; with UO-31 renal it was 70.7%; in the experiment with ACHN renal, 97.3%; in the experiment on CAKI-1 renal, 91.3%. For the same compound, the growth with A498 renal was 67.2%; in the experiment on CCRF-CEM leukemia, 75.9%; with MOLT-4 leukemia, 65.8%; with SR leukemia, 21.5%; in the experiment with RPMI-8226 leukemia it was -16% (active); with OVCAR-8 ovarian, 65.8%. The growth in the experiment on OVCAR-5 ovarian was 93.8%; with OVCAR-4 ovarian, 79.5%; with SK-OV-3 ovarian, 70.9%; in the experiment with IGROV1 ovarian it was 83.1%; with OVCAR-3 ovarian, 67%; with HS 578T breast it was 102%. Besides, the growth in the experiment with NCI/ADR-RES ovarian was 99.4%.
Take `COc1ccc(C(=O)c2cc3c(OC)c(OC)c(OC)cc3[nH]2)cc1`: the growth is 43.7% with SK-MEL-2 melanoma; 98.4% with EKVX NSCLC; 75.1% in the experiment with SN12C renal; 56% with UO-31 renal; 79.4% in the experiment with ACHN renal; 128% in the experiment on CAKI-1 renal. The growth was 59.9% in the experiment with A498 renal; 42.8% in the experiment on CCRF-CEM leukemia; 50.2% in the experiment on MOLT-4 leukemia; -47.8% (active) in the experiment on SR leukemia; 31.4% in the experiment on RPMI-8226 leukemia; 62.8% in the experiment on OVCAR-8 ovarian. Besides, the growth with OVCAR-5 ovarian was 68.4%; in the experiment on OVCAR-4 ovarian it was 62.7%; in the experiment on SK-OV-3 ovarian it was 86.4%; in the experiment on IGROV1 ovarian, 35%; in the experiment on OVCAR-3 ovarian, 45.1%; with NCI/ADR-RES ovarian, 18.6%.
As to `Cc1ccc(C2NC(=S)N3C(c4ccc(C)cc4)NC(=S)N23)cc1` (stereo not given), the growth was -32.9% (active) with SK-MEL-2 melanoma; 43.1% in the experiment on EKVX NSCLC; 52.5% in the experiment on SN12C renal; 12.7% in the experiment with UO-31 renal; 63.4% in the experiment with ACHN renal; 49.6% in the experiment on A498 renal. In addition, the growth in the experiment with CCRF-CEM leukemia is 12.3%; in the experiment on MOLT-4 leukemia, 24.8%; with RPMI-8226 leukemia, 6.55% (active); in the experiment on OVCAR-8 ovarian, 35.7%; in the experiment with OVCAR-5 ovarian it was 81.6%; with OVCAR-4 ovarian, 117%. Moreover, the growth was 49% with SK-OV-3 ovarian, -20% (active) with OVCAR-3 ovarian, 26.4% in the experiment on HS 578T breast and 19% in the experiment with NCI/ADR-RES ovarian.
In the case of `COc1ccc(Cl)cc1Nc1nc(C(F)(F)F)ccc1C(=O)N/N=C/c1ccc(Cl)cc1`, the growth with SK-MEL-2 melanoma is 26.4%; in the experiment with EKVX NSCLC, 56.6%; in the experiment on SN12C renal, 49%; with UO-31 renal, 18.8%; with ACHN renal it was 36.8%; with CAKI-1 renal it was 13.3%. Besides, the growth in the experiment with A498 renal is -35.2% (active); in the experiment on MOLT-4 leukemia, 1.89% (active); with SR leukemia, -0.906% (active); with RPMI-8226 leukemia, 20.4%; in the experiment on OVCAR-8 ovarian, 46.8%; in the experiment on OVCAR-5 ovarian, 57.2%. Further, the growth with OVCAR-4 ovarian is 27.6%; with SK-OV-3 ovarian, 44.5%; with IGROV1 ovarian, 45.2%; in the experiment with OVCAR-3 ovarian, -34.7% (active); in the experiment on HS 578T breast, 3.13% (active); in the experiment with NCI/ADR-RES ovarian, 41%.
Take `COc1cc2c(Nc3ccc(-c4ccc(N)cc4)cc3)ncnc2c(OC)c1OC`: the growth with SK-MEL-2 melanoma was 18.5%; in the experiment on EKVX NSCLC it was 59.2%; in the experiment on SN12C renal, 62.2%; in the experiment with UO-31 renal, 22.7%; with ACHN renal, 32.1%; in the experiment with CAKI-1 renal, 3.89% (active). For the same compound, the growth in the experiment with A498 renal is 43.4%; in the experiment with CCRF-CEM leukemia, 23.3%; in the experiment with MOLT-4 leukemia it was 19.8%; in the experiment with RPMI-8226 leukemia it was 39.5%; in the experiment on OVCAR-8 ovarian, 41.2%; in the experiment on OVCAR-5 ovarian, 40.1%. Also, the growth in the experiment on OVCAR-4 ovarian is 51.4%; in the experiment on SK-OV-3 ovarian, 36.1%; with IGROV1 ovarian, 22.5%; in the experiment with OVCAR-3 ovarian, 41.4%; in the experiment with HS 578T breast it was 70.6%; in the experiment on NCI/ADR-RES ovarian it was 48.9%.
For the compound `Clc1nc2ccc(Br)cc2cc1-c1nc2ccccc2[nH]1`, the growth was 120% in the experiment with SK-MEL-2 melanoma; 50.3% in the experiment with EKVX NSCLC; 15.2% in the experiment with SN12C renal; 79.7% in the experiment on UO-31 renal; 2.34% (active) with ACHN renal; 84.2% with CAKI-1 renal. The growth with A498 renal was 39.9%; in the experiment with CCRF-CEM leukemia it was 72.9%; in the experiment with MOLT-4 leukemia, 47.2%; in the experiment with RPMI-8226 leukemia, 70.4%; in the experiment on OVCAR-8 ovarian, 88.2%; in the experiment with OVCAR-5 ovarian it was 108%. Moreover, the growth with OVCAR-4 ovarian is 65.3%; with SK-OV-3 ovarian it was 54.8%; in the experiment with IGROV1 ovarian it was 80.1%; in the experiment with OVCAR-3 ovarian, 95.5%; in the experiment on HS 578T breast, 47.8%; in the experiment with NCI/ADR-RES ovarian it was 92.9%.
In the case of `COC1=CC(=O)OC(c2ccc(OC)cc2)C1` (stereo not given), the growth in the experiment on SK-MEL-2 melanoma was 98.9%; with EKVX NSCLC it was 96.1%; in the experiment on SN12C renal, 99.3%; with TK-10 renal, 104%; with ACHN renal it was 103%; in the experiment on CAKI-1 renal, 85.8%. Also, the growth was 96.4% in the experiment on A498 renal; 107% with CCRF-CEM leukemia; 101% in the experiment on MOLT-4 leukemia; 111% in the experiment with RPMI-8226 leukemia; 105% with OVCAR-8 ovarian; 106% in the experiment on OVCAR-5 ovarian. Further, the growth in the experiment on OVCAR-4 ovarian is 106%; in the experiment with SK-OV-3 ovarian it was 117%; in the experiment on OVCAR-3 ovarian, 103%; in the experiment with HS 578T breast, 111%; in the experiment with NCI/ADR-RES ovarian it was 102%.
For `COc1ccc2c(c1)CC=C1[C@@H]2CC[C@]2(C)C(=O)/C(=N/O)C[C@@H]12`, the growth is 115% in the experiment on SK-MEL-2 melanoma; 76.6% with EKVX NSCLC; 82.7% in the experiment on SN12C renal; 92.7% in the experiment with TK-10 renal; 74.4% in the experiment on ACHN renal; 6.9% (active) with CAKI-1 renal. For the same compound, the growth is 33.1% in the experiment on CCRF-CEM leukemia; 63.3% with MOLT-4 leukemia; 74.6% in the experiment on SR leukemia; 83.8% with RPMI-8226 leukemia; 102% in the experiment with OVCAR-8 ovarian; 86.1% in the experiment with OVCAR-5 ovarian. For the same compound, the growth with SK-OV-3 ovarian is 116%; in the experiment on OVCAR-3 ovarian it was 106%; in the experiment on HS 578T breast, 90.3%.
For the compound `Cc1ccc(C(SCC(N)C(=O)O)(c2ccc(C)cc2)c2ccc(C)cc2)cc1` (stereo not given), the growth in the experiment with SK-MEL-2 melanoma was -52.1% (active); in the experiment on EKVX NSCLC, -8.36% (active); in the experiment on SN12C renal, 42.3%; in the experiment on UO-31 renal it was 25.3%; in the experiment with ACHN renal, 60.3%; in the experiment with A498 renal, 46.3%. Further, the growth with CCRF-CEM leukemia was 6.77% (active); with MOLT-4 leukemia, 7.71% (active); with RPMI-8226 leukemia it was -36.6% (active); in the experiment on OVCAR-8 ovarian it was 7.22% (active); with OVCAR-5 ovarian, 38.6%; in the experiment with OVCAR-4 ovarian it was 47.8%. In addition, the growth in the experiment with SK-OV-3 ovarian was 26%; with OVCAR-3 ovarian, -42.6% (active); with HS 578T breast, -15.3% (active); in the experiment with NCI/ADR-RES ovarian, 57.8%.

For the origin of these results see PubChem BioAssay (NCI).
